Experiment [1] addresses Glutathione peroxidase 1 (Homo sapiens) (UniProt P07203). Kind of experiment: Primary qHTS Assay for Inhibitors of Recombinant Selenoprotein Glutathione Peroxidase 1 (GPX1) (AID 1845191). Also: nearly all actives have a fitted effect of over 65% in size. Also: potency is read from the fitted curve at half-maximal effect. Put shortly:
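Recombinant GPX1 (10 nM final) was preincubated with compound for 30 min at room temperature, then reacted with 1 mM GSH, 0.5 mM CHP, 0.5 mM NADPH and 100 nM glutathione reductase; NADPH fluorescence (340/450 nm) was read at 0 and 15 min.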
Background: qHTS replaces the single test concentration by a dilution series.

The target of experiment [2] is Phospholipid hydroperoxide glutathione peroxidase GPX4 (Homo sapiens) (UniProt P36969). As to the kind of experiment: Primary qHTS Assay for Inhibitors of Recombinant Selenoprotein Glutathione Peroxidase 4 (GPX4) (AID 1845192). Also: series mostly up to about 50 µM; nearly all actives have a fitted effect of over 65% in size. The essentials:
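GR-coupled readout: 100 nM GR, 1 mM GSH, 0.5 mM NADPH; NADPH fluorescence (ex 340/em 450 nm) read at t=0 and after 15 min RT. GPX4 200 nM, preincubated 30 min with compound; substrate 0.5 mM CHP.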

Experiment [3] addresses Luciferin 4-monooxygenase (Photinus pyralis) (UniProt P08659). As to the kind of experiment: Primary firefly luciferase (FLuc) qHTS assay for identification of artifact compounds. (AID 1845220). Also: nearly all actives have a fitted effect of over 60% in size. Put shortly:
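In this counter-screen for luciferase artifacts, test compounds met substrate (10 uM each luciferin and ATP) before 10 nM enzyme started the reaction. Light output was measured 5 min later.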

The nature of experiment [4]: Primary fluorescence-based thiol-reactive (MSTI) qHTS assay for identification of artifact compounds. (AID 1845221). Also: nearly all actives have a fitted effect of over 65% in size. Also: potency is read from the fitted curve at half-maximal effect. Put shortly:
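Curve-fitted percent inhibition (4-parameter Hill) derived from fluorescence, Ex 525/Em 598 nm, scaled with Acetyl-MSTI and MSTI; 1 h incubation at room temperature.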

Experiment [5] relates to Nanoluciferase (engineered Oplophorus gracilirostris luciferase). Kind of experiment: Primary Nanoluciferase (NLuc) qHTS assay for identification of artifact compounds. (AID 1845222).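 Also: NLuc secreted into diluted conditioned medium of S16 cells; series mostly up to about 54 µM.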 The essentials:
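Using secreted nanoluciferase in S16 culture medium (0.22 um filtered, 1:55 dilution), compounds were preincubated 15 min at RT. Signal was generated with Nano-Glo reagent (1:100) over 5 min.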

A short description of experiment [6]: Primary redox qHTS assay for identification of artifact compounds. (AID 1845223). Put shortly:
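Amplex Red (25 uM) and HRP (250 mU/mL) in HBSS, with compounds for 15 min, then 250 uM DTT for 30 min, room temperature, dark. Fluorescence 525/598 nm read; normalized to DMSO and 10 uM DA3003; Hill fit.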

Values joined by “and” are separate entries in the source; they are usually repeats but may differ in a detail not shown here. Equal entries are not always repeated. Results filed as inconclusive are left out. Some structures have more than one record in an assay (separate samples or runs), and their calls can disagree. Active and inactive are the calls of the source. Calls follow the shape of the dose curve; as a rule, active = well fitted curve in the direction sought with a large enough effect; inconclusive = small, poorly fitted or top-dose-only effect, or another doubt; inactive = no such curve, though single readings can be large; an effect the other way counts as inactive or inconclusive.

Our source for the Potency values is PubChem BioAssay (NCATS).

Glutathione peroxidase 1 (Homo sapiens), sequence (P07203 whole entry, looked up): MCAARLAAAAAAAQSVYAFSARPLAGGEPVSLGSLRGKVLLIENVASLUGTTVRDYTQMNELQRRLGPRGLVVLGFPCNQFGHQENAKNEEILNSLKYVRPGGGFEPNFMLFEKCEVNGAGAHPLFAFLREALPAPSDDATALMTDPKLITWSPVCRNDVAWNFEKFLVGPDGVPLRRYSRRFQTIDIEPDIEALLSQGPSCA
Phospholipid hydroperoxide glutathione peroxidase GPX4 (Homo sapiens), sequence (P36969 whole entry, looked up): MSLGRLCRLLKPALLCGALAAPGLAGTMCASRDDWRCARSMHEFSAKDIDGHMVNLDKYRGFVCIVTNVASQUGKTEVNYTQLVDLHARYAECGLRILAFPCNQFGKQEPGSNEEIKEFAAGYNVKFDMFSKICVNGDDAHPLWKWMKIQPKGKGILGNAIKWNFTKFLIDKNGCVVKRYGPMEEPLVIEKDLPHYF

For `Cn1cc(-c2ccc3c(c2)CCN3C(=O)Cc2cccc(C(F)(F)F)c2)c2c(N)ncnc21`, the Potency result in experiment [1] was “inactive and 18.3 µM (active)”; in experiment [4] it was 29.9 µM (active). The Potency entry in experiment [2], in experiment [3], in experiment [5] and in experiment [6] was “inactive” in each case.
On to `O=C(c1ccc(Cl)cc1)N1CCN(c2ccnc3cc(Cl)ccc23)CC1`, for which the Potency result in experiment [1], in experiment [2], in experiment [3], in experiment [4], in experiment [5] and in experiment [6] was “inactive” each time.
With `CC(=O)O[C@@H]1C[C@@]2(C)C(CC[C@]3(C)C2CC=C2C4CC(C)(C)CC[C@]4(C(=O)O)CC[C@]23C)C(C)(C)[C@H]1O` (some centres undefined), the Potency entry in experiment [1], in experiment [2], in experiment [3], in experiment [4], in experiment [5] and in experiment [6] was “inactive” each time.
Consider `O=C(Nc1ccc(C(O)(C(F)(F)F)C(F)(F)F)cc1)c1ccc(C(F)(F)F)cc1`, for which the Potency entry in experiment [1], in experiment [2], in experiment [3], in experiment [4], in experiment [5] and in experiment [6] was “inactive” throughout.
Turning to `C=C[C@@]12COC(=O)C(=C)[C@@H]1[C@@H](O)[C@H](C(=C)C(=O)OC)[C@@H](O)C2`, the Potency result in experiment [1], in experiment [2], in experiment [3], in experiment [4], in experiment [5] and in experiment [6] was “inactive” in each case.
`CO[C@@H]1[C@H](O)CCC2(CO2)[C@H]1[C@@]1(C)O[C@@H]1CC=C(C)C` (some centres undefined): the Potency result in experiment [1], in experiment [2], in experiment [3], in experiment [4], in experiment [5] and in experiment [6] was “inactive” each time.
For `Cc1cc(Nc2nc(-c3ccccc3)nc3ccccc23)n[nH]1`, the Potency entry in experiment [1], in experiment [2], in experiment [3], in experiment [4], in experiment [5] and in experiment [6] was “inactive” throughout.
Consider `CC(C)C(C)C(O)C1CC23CC(=O)C4(O)C(=C2CCC3C1C)C=CC1(O)CC(O)CCC14C` (centres undefined), for which the Potency entry in experiment [1], in experiment [2], in experiment [3], in experiment [4], in experiment [5] and in experiment [6] was “inactive” throughout.
For `COc1ccc(S(=O)(=O)Nc2c(C)cc(C)cc2C)cc1`, the Potency entry in experiment [1], in experiment [2], in experiment [3], in experiment [4], in experiment [5] and in experiment [6] was “inactive” each time.
Turning to `COc1cc2nc(C3CC3)nc(N3CCN(c4ccccc4OC)CC3)c2cc1OC`, the Potency result in experiment [1], in experiment [2], in experiment [3], in experiment [4], in experiment [5] and in experiment [6] was “inactive” throughout.
For the compound `CC(=O)C1(C)CCC2C3C=C(C)C4=CC(=O)CCC4(C)C3CCC21C` (centres undefined), the Potency entry in experiment [1], in experiment [2], in experiment [3], in experiment [4], in experiment [5] and in experiment [6] was “inactive” throughout.
Turning to `CCCCNc1ncc2c(-c3ccc(S(=O)(=O)N4CCOCC4)cc3)nn(C3CCC(O)CC3)c2n1` (centres undefined), the Potency result in experiment [1], in experiment [2], in experiment [3], in experiment [4], in experiment [5] and in experiment [6] was “inactive” each time.
With `CC(C)(O)C1CC(=O)C2(C)C(CCC3(C)C(c4ccoc4)OC(=O)C4OC432)C12CCC(=O)OC2` (centres undefined), the Potency entry in experiment [1], in experiment [2], in experiment [3], in experiment [4], in experiment [5] and in experiment [6] was “inactive” throughout.
On to `CN(C)CCN(Cc1ccc(-c2ccc(CNCCc3ccccc3)cc2)cc1)C(=O)CCC1CCCC1`, for which the Potency entry in experiment [1], in experiment [2], in experiment [3], in experiment [4], in experiment [5] and in experiment [6] was “inactive” in each case.
As for `C[C@@H]1O[C@@H](O[C@H]2[C@@H]3C=CO[C@@H](O[C@@H]4O[C@H](CO)[C@@H](O)[C@H](O)[C@H]4O)[C@@H]3[C@@]3(CO)O[C@@H]23)[C@H](O)[C@H](OC(=O)/C=C/c2ccccc2)[C@H]1O`, the Potency result in experiment [1], in experiment [2], in experiment [3], in experiment [4], in experiment [5] and in experiment [6] was “inactive” throughout.
In the case of `Cc1cc(C)nc(SCC(=O)Nc2ncc(Cc3cccc4ccccc34)s2)n1`, the Potency entry in experiment [1], in experiment [2], in experiment [3], in experiment [4], in experiment [5] and in experiment [6] was “inactive” in each case.
On to `CC1(C)OC[C@H](NC(=O)Nc2ccc(Br)cc2Br)[C@H](c2ccccc2)O1`, for which the Potency result in experiment [1], in experiment [2], in experiment [3], in experiment [4], in experiment [5] and in experiment [6] was “inactive” throughout.
Turning to `CC(=O)O[C@@H]1CC2C(/C=C(\C)C(=O)[C@@]3(O)C[C@@H](C)[C@H](OC(=O)c4ccccc4)C3/C=C/1C)C2(C)C` (some centres undefined), the Potency result in experiment [1], in experiment [2], in experiment [3], in experiment [4], in experiment [5] and in experiment [6] was “inactive” each time.
For `O=C(Nc1ccc(-n2nc(C(F)(F)F)cc2C(F)(F)F)cc1)c1ccncc1F`, the Potency entry in experiment [1], in experiment [2], in experiment [3], in experiment [4], in experiment [5] and in experiment [6] was “inactive” in each case.
Consider `O=C(N[C@H](Cc1cscn1)C(=O)N[C@@H](CC1CCCCC1)[C@@H](O)[C@@H](O)C1CC1)c1nc2ccccc2[nH]1`, for which the Potency entry in experiment [1], in experiment [2], in experiment [3], in experiment [4], in experiment [5] and in experiment [6] was “inactive” throughout.
Turning to `C=C1C(=O)OC2CC(C)=C(C(C)CCCOC(C)=O)C(OC(=O)CC(C)CC)C12` (centres undefined), the Potency result in experiment [1], in experiment [2], in experiment [3], in experiment [4], in experiment [5] and in experiment [6] was “inactive” in each case.
Regarding `O=C(NCCCNc1nc(Nc2cccc(CN3CCOCC3)c2)ncc1C1CC1)C1CCC1`, the Potency result in experiment [1], in experiment [2], in experiment [3], in experiment [4], in experiment [5] and in experiment [6] was “inactive” throughout.
With `C/C=C(\C)C(=O)O[C@H]1C[C@](C)(O)[C@H]2CC=C(C)[C@H]2[C@@H]2OC(=O)[C@H](C)[C@H]21`, the Potency result in experiment [1], in experiment [2], in experiment [3], in experiment [4], in experiment [5] and in experiment [6] was “inactive” throughout.
As to `CC1=CC2/C=C(\C)CCC(O)C/C=C/C(=O)OC23C(=O)NC(CC(C)C)C3C1C` (centres undefined), the Potency result in experiment [1], in experiment [2], in experiment [3], in experiment [4], in experiment [5] and in experiment [6] was “inactive” throughout.
